Experimental data published in publication PMC7862700, “An all-to-all approach to the identification of sequence-specific readers for epigenetic DNA modifications on cytosine”.

Experiments:
Experiment in all cases: DAPPL (digital affinity profiling via proximity ligation, sequencing); 10 mM Tris-HCl pH 7.5, 50 mM NaCl, 1 mM DTT, 4% glycerol, room temperature, 30 min; GST-TFs on glutathione beads, 16-mer random dsDNA library, 0.1% formaldehyde crosslink after washing; high values mean tight binding
Conditions in all cases: protein: recombinant; tags: N-terminal GST; dsDNA, one strand shown
[1] = target: ETV1 (Homo sapiens, UniProt P50549 1-477)
Sequence of ETV1 (P50549 whole entry, the tested form may be a part): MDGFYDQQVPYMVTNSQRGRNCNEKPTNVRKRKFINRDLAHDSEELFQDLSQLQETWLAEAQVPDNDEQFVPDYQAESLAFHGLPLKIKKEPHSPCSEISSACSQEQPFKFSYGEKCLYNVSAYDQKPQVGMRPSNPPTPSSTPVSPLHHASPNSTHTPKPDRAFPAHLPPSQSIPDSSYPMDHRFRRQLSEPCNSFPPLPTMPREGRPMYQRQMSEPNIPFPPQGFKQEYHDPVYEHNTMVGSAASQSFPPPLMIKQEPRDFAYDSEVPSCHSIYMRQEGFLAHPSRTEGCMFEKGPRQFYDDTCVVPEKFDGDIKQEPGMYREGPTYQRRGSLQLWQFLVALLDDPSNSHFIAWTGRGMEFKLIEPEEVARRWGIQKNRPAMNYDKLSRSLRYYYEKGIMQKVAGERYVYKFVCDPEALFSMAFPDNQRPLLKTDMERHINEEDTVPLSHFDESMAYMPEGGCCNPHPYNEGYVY
Method in brief: (§1)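 A tag-only sample was pooled with DNA-barcoded human transcription factors that had been expressed in yeast as GST fusions and captured on glutathione beads. The pools were incubated for 30 min at room temperature with 200 nmole of a random double-stranded 16-mer DNA library in Tris/NaCl/DTT/glycerol buffer, then washed, crosslinked with 0.1% formaldehyde, proximity-ligated (BsaI/T4 ligase, 1 h, 37 °C), PCR-amplified and sequenced on an Illumina NextSeq500. Binding signal is each hexamer's read frequency for a factor divided by its frequency for the tag-only sample.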

[2] = target: T1, ERF (Homo sapiens, UniProt P50548 1-548)
T1 sequence: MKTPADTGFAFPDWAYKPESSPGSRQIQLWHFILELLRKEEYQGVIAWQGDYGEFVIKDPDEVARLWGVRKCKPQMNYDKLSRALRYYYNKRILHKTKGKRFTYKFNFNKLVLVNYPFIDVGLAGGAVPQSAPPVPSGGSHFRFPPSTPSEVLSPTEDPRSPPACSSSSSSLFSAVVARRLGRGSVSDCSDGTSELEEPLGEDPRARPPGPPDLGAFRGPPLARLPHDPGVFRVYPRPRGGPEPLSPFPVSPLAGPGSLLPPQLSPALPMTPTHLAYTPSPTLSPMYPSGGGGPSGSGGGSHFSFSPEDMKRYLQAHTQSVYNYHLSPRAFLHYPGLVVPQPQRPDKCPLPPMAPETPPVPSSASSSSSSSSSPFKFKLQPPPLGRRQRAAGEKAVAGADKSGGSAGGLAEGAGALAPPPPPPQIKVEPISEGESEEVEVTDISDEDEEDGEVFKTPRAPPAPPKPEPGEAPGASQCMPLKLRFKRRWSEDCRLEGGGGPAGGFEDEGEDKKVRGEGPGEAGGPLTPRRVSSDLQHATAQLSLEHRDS
Method in brief: as §1

[3] = target: T2, ETV3L (Homo sapiens, UniProt Q6ZN32 1-361)
T2 sequence: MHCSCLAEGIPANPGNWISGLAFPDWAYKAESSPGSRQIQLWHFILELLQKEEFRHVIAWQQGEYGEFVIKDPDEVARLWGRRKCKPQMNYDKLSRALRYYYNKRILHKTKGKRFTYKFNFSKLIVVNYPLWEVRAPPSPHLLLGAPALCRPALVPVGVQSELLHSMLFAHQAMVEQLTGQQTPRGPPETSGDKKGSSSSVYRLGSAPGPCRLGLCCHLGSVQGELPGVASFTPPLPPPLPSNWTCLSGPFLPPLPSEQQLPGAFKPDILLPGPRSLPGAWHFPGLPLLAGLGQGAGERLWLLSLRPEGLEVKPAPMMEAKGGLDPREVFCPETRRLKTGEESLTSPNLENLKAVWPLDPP
Method in brief: as §1

[4] = target: T3, ETS2 (Homo sapiens, UniProt P15036 1-469)
T3 sequence: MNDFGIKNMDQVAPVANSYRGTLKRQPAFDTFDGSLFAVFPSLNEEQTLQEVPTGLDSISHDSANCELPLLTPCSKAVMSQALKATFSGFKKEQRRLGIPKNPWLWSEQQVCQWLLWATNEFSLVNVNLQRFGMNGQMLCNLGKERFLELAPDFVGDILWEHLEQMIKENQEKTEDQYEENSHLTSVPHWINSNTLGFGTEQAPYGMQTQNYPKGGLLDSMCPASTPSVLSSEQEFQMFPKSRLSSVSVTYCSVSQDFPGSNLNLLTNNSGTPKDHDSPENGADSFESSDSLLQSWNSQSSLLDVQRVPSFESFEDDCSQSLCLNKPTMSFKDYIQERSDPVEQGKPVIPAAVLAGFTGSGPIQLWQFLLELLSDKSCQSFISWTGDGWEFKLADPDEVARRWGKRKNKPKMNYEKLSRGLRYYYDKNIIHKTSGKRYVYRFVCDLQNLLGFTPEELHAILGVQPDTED
Method in brief: as §1

[5] = target: T4, SPDEF (Homo sapiens, UniProt O95238 1-335)
T4 sequence: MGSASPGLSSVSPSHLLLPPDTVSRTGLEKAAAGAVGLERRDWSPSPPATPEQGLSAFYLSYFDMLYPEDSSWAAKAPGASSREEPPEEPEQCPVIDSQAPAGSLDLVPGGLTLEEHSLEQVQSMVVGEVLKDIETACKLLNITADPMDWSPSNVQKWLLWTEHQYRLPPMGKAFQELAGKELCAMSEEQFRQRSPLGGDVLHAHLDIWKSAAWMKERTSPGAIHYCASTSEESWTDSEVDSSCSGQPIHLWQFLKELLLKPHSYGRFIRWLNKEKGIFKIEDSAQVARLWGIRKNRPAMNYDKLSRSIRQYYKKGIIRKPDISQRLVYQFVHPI
Method in brief: as §1

[6] = target: T5, ETV7 (Homo sapiens, UniProt Q9Y603 1-341)
T5 sequence: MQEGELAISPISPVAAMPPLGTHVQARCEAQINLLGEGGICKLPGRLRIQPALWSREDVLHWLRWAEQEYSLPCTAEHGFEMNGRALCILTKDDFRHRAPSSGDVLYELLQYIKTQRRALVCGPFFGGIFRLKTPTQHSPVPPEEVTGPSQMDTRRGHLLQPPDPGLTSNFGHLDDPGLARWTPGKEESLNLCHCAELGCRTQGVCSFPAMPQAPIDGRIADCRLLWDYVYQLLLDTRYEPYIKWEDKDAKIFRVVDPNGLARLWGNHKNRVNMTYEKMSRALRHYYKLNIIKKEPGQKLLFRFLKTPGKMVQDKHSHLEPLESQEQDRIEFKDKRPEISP
Method in brief: as §1

[7] = target: T6, ELF5 (Homo sapiens, UniProt Q9UKW6-2 1-255)
T6 sequence: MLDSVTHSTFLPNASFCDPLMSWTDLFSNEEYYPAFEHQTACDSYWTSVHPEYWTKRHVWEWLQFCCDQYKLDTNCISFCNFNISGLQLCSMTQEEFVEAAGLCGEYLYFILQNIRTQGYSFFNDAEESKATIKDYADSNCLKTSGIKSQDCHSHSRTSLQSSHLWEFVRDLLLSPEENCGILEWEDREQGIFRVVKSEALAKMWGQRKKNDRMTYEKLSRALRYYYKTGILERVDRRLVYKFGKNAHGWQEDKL
Method in brief: as §1

[8] = target: T7, ETV3 (Homo sapiens, UniProt P41162-2 1-143)
T7 sequence: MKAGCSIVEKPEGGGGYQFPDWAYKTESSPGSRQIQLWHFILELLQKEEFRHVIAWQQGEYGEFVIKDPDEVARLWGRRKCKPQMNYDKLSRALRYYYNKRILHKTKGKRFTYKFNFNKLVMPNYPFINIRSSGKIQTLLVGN
Method in brief: as §1

[9] = target: ETV6 (Homo sapiens, UniProt P41212 1-452)
Sequence of ETV6 (P41212 whole entry): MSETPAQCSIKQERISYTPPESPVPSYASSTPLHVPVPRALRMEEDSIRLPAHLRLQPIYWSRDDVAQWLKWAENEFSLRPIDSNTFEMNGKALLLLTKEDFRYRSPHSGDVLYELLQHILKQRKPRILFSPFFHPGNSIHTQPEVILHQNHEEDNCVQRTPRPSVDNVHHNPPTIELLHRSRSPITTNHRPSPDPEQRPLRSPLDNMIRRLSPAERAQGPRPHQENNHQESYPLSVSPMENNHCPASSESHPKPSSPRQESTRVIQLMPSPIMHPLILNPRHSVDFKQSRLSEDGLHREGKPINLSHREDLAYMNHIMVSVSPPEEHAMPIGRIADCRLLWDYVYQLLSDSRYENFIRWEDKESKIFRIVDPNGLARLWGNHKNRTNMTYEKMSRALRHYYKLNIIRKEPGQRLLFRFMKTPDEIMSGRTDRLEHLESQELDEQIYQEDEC
Method in brief: as §1

Sequence: CGAATT
- binding signal [1]: 1.15 fold enrichment (6-mer frequency, TF over GST control)
- binding signal [2]: 1.28 fold enrichment (6-mer frequency, TF over GST control)
- binding signal [3]: 1.28 fold enrichment (6-mer frequency, TF over GST control)
- binding signal [4]: 1.14 fold enrichment (6-mer frequency, TF over GST control)
- binding signal [5]: 1.28 fold enrichment (6-mer frequency, TF over GST control)
- binding signal [6]: 1.31 fold enrichment (6-mer frequency, TF over GST control)
- binding signal [7]: 1.17 fold enrichment (6-mer frequency, TF over GST control)
- binding signal [8]: 1.22 fold enrichment (6-mer frequency, TF over GST control)
- binding signal [9]: 1.08 fold enrichment (6-mer frequency, TF over GST control)
